High-throughput results from PubChem.
TbPYK inhibitor = blocks Trypanosoma brucei pyruvate kinase; Q57TT1; TbPYK enzyme, Kinase-Glo Plus ATP luminescence, 45 min; Potency, µM (titrated, usually from 76.8 µM), most hits filed as inhibitors; 410,000 tested, 0.12% active; AID 624173; further: nearly all actives have a fitted effect of over 50% in size
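Activity of T. brucei pyruvate kinase was followed by Kinase-Glo Plus luminescence after the enzyme reacted 45 min at room temperature with 130 uM ADP (final) and substrate. Test compounds were added before ADP at multiple concentrations.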
Cycloheximide cs = counter-screen hit for Shiga toxin inhibitors, cycloheximide. cell reporter, cycloheximide protein synthesis inhibition counterscreen. max response, %. 300,000 tested, 12% active. AID 2314; in the data active means max response mostly above about 13%, no sharp cut-off; inactive means mostly below about 14%; further: read at 38.3 µM for the half of the compounds with a filed dose
LmPK inhibitor = inhibitors of Leishmania mexicana pyruvate kinase | purified LmPK, Kinase-Glo ATP luminescence, 1 h | Potency, µM (doses to about 57.5 µM), most hits filed as inhibitors | 290,000 tested, 0.37% active | AID 1721
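Screened at intermediate enzyme activity to detect both inhibitors and activators: LmPK at 0.1 nM, with a 0.5 nM enzyme column as activation reference. PEP 0.5 mM, ADP 0.1 mM; ATP detected by luminescence after 1 h.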
FBPA Giardia inh = Giardia lamblia aldolase inhibition; purified Giardia FBPA; Potency, µM (doses to about 59.6 µM), most hits filed as inhibitors; 290,000 tested, 0.71% active; further: nearly all actives have a fitted effect of over 55% in size
Target sequence (A8B2U2 whole entry, looked up): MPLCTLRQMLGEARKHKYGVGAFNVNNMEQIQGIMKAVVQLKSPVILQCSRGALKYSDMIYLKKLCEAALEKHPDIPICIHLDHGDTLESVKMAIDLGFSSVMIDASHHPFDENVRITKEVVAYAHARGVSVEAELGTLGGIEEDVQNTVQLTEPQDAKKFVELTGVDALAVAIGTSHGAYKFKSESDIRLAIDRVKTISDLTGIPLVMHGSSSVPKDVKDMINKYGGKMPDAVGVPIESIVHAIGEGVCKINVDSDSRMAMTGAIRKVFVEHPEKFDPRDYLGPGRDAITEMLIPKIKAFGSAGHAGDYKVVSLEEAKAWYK
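Giardia FBPA (40 nM reagent) was preincubated 10 min at RT with compound (up to 57.5 uM final), then substrate plus GAPDH/TPI/NAD/arsenate coupling system with diaphorase/resazurin was added; resorufin fluorescence (525/598 nm) was read after 20 min.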
Sm TGR block = S. mansoni TGR enzyme inhibition; purified TGR, DTNB reduction, TNB absorbance 405 nm; Potency, µM (series often up to 114 µM), usual class: inhibitors; 360,000 tested, 3% active; further: nearly all actives have a fitted effect of over 60% in size
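Kinetic colorimetric format: TGR-catalysed, NADPH-driven DTNB reduction monitored via TNB absorbance. Enzyme dispensed at 20 nM; compound exposure 15 min at room temperature before reaction start.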
Shiga toxin inh = Shiga toxin inhibition; inhibition, % at 38.7 µM; AID 2315; 290,000 tested, 9.2% active; Vero cells, Shiga toxin protein synthesis inhibition reporter; in the data active means inhibition mostly above about 28%, no sharp cut-off; inactive means mostly below about 43%
Of the large screens only hits and unclear results are named; the others gave an inactive call. The sample as a whole holds a higher share of hits than the screen did. Unless noted, the call rests on the fitted dose curve; in most records, active means well fitted curve in the direction sought with a large enough effect; inconclusive means small, poorly fitted or top-dose-only effect, or another doubt; inactive means no such curve, though single readings can be large; an effect the other way counts as inactive or inconclusive.

CN(C)c1ccc(/C=C2/C(=O)NC(=O)N(CCc3ccc(F)cc3)C2=O)cc1	Sm TGR block inconclusive
Cc1ccc2cc(C3CC(c4ccco4)=NN3C(=O)CCCC(=O)O)c(Cl)nc2c1 (centres undefined)	Sm TGR block inconclusive
C=CCNC(=O)N1CCC(n2nccc2NC(=O)CCCc2ccccc2)CC1	none (no result: FBPA Giardia inh)
CCCCOc1ccc(C(=O)N/C(=C\c2ccc(OC)cc2)C(=O)OCc2ccco2)cc1	none
CC(=O)Nc1ccccc1C(=O)C(=O)Nc1cccc(F)c1	none (no result: Cycloheximide cs, LmPK inhibitor, FBPA Giardia inh, Sm TGR block, Shiga toxin inh)
O=C(O)c1ccc2nc(-c3cc4cc(Cl)ccc4oc3=O)[nH]c2c1	none (no result: Cycloheximide cs, LmPK inhibitor, FBPA Giardia inh, Shiga toxin inh)
CCOC(=O)C1(CCCc2ccccc2)CCN(C(=O)C(C)n2cncn2)CC1 (centres undefined)	none
Cc1nn(-c2ccccc2)c(Cl)c1/C=N/Nc1nnc(C)c(=O)[nH]1	none
COc1ccccc1N1CCN(C(=S)Nc2cccc(C)c2)CC1	Cycloheximide cs 32.5
COc1cc(NC(=O)Cn2cc(C(=O)c3ccc(F)cc3)c(=O)c3ccc(C)nc32)cc(OC)c1	none (no result: Cycloheximide cs, LmPK inhibitor, FBPA Giardia inh, Shiga toxin inh)
COc1ccc(/C=N/Nc2ncnc3sc4c(c23)CCCC4)cc1OC	none
CCC(=O)Nc1ccc(F)c(Cl)c1	none
C/C(=N\Nc1nc2ccccc2[nH]1)c1cc2ccccc2o1	Cycloheximide cs 24.6, LmPK inhibitor inconclusive, Shiga toxin inh 39.3
Cc1cccc(N=C2NC(=O)/C(=C/c3cccn3C)S2)c1C	Sm TGR block inconclusive
CCOc1ccc2nc(CN3CCN(Cc4ccccc4OCC)C(CCO)C3)ccc2c1 (centres undefined)	Sm TGR block inconclusive
CCOc1ccc2c(c1)nc(SCC(=O)c1cccs1)n2C	Cycloheximide cs 50, Sm TGR block inconclusive, Shiga toxin inh 81
CC(=O)Nc1ccccc1C(=O)C(=O)Nc1ccc(C)c(F)c1	Cycloheximide cs 58.8, Shiga toxin inh 102.8
Cc1ccc(NC(=O)c2cccs2)cc1NC(=O)c1ccccc1Cl	none
COC(=O)C1(C(=O)OC)CC2=CCC3C(=O)N(c4ccccc4)C(=O)C3C2Cc2ccccc2[C@@H]1C[N+](=O)[O-] (some centres undefined)	none (no result: TbPYK inhibitor, Cycloheximide cs, LmPK inhibitor, Sm TGR block, Shiga toxin inh)
CSc1ccc(C2Nc3cccc4cccc(c34)N2)cc1	Sm TGR block 25.1µM (no result: Shiga toxin inh)
O=C(CCCn1c2ccccc2c(=O)c2ccccc21)Nc1ccc(F)cc1Cl	none (no result: Cycloheximide cs, LmPK inhibitor, FBPA Giardia inh, Shiga toxin inh)
CCOC(=O)Cn1cnc2c(sc3nc(C)cc(C)c32)c1=O	Cycloheximide cs 20
N#Cc1c(NC(=S)NC(=O)c2ccccc2)sc2c1CCCC2	Cycloheximide cs 33.7, Sm TGR block inconclusive, Shiga toxin inh 35.1
CCC(C)C(=O)N1CCc2cc(-c3csc(N)n3)ccc21 (centres undefined)	Cycloheximide cs 52, Shiga toxin inh 65
CC(=O)Oc1cccc(N2C(=O)C3C4C=CC(C4)C3C2=O)c1 (centres undefined)	none
CCc1c(C)sc2c1CCN(Cc1ccccc1F)C2c1ccccc1 (centres undefined)	none (no result: Cycloheximide cs, LmPK inhibitor, FBPA Giardia inh, Shiga toxin inh)
O=C(Nc1nc(-c2cccs2)c(-c2ccccc2)s1)c1ccco1	Cycloheximide cs 18
COCCN(C(=O)CC1C(=O)NCCN1Cc1ccc(-c2ccccc2)cc1)C(C)C (centres undefined)	Sm TGR block 40µM
O=C(CSc1nc2[nH]ncc2c(=O)[nH]1)Nc1ccc(OC(F)(F)F)cc1	none (no result: Cycloheximide cs, LmPK inhibitor, FBPA Giardia inh, Shiga toxin inh)
COc1cccc(CNS(=O)(=O)c2ccc(S(=O)(=O)N3CCCC3)cc2)c1	LmPK inhibitor inconclusive, FBPA Giardia inh 7.9µM, Sm TGR block 45µM
CCN(CC)C(=O)c1ccc(NC(=O)COc2ccccc2F)cc1	Cycloheximide cs 22, Shiga toxin inh 76
CCCN(C(=O)CCl)C1=CCCCC1	Sm TGR block 11µM
Cc1cc(C)c2c(CN3CCC(C)CC3)cc(=O)oc2c1	Cycloheximide cs 38.5, Shiga toxin inh 60.8
c1coc(-c2nc3cc4ccccc4cc3nc2-c2ccco2)c1	Cycloheximide cs 26, Shiga toxin inh 66 (no result: TbPYK inhibitor, LmPK inhibitor, FBPA Giardia inh, Sm TGR block)
CN(CCc1ccccn1)C(=O)CC1C(=O)NCCN1Cc1ccc(-c2ccccc2)cc1 (centres undefined)	none
c1ccc2sc(Sc3ncnc4sccc34)nc2c1	Cycloheximide cs 41.6, Shiga toxin inh 45.9
Cc1ccccc1OCC(=O)NC1=NCCS1	Cycloheximide cs 29, LmPK inhibitor inconclusive, Shiga toxin inh 32
S=c1[nH]cc(-c2ccccc2)[nH]1	Cycloheximide cs 39, Shiga toxin inh 34
CCOC(=O)c1c(C)oc2ncnc(N3CCN(c4cccc(Cl)c4)CC3)c12	none (no result: Cycloheximide cs, LmPK inhibitor, FBPA Giardia inh, Shiga toxin inh)
O=c1[nH]ccc2c(S(=O)(=O)N3CCCNCC3)cccc12	none (no result: TbPYK inhibitor, LmPK inhibitor, Sm TGR block)
Clc1ccc2nc(N3CCN(c4ccccc4)CC3)sc2c1	Cycloheximide cs 37.1, Shiga toxin inh 134.6
O=C(O)c1cccc(N2CCCC2=O)c1	none
CN(C)c1ccc(N2C(=NC(=O)COc3ccccc3)SC3CS(=O)(=O)CC32)cc1 (centres undefined)	Cycloheximide cs 25, Shiga toxin inh 46 (no result: FBPA Giardia inh)
CCCCc1ccc(NC(=O)C(C)CC)cc1 (centres undefined)	Cycloheximide cs 48.3, LmPK inhibitor inconclusive, FBPA Giardia inh inconclusive, Shiga toxin inh 50.5
COc1ccc(/C=N/NC(=O)c2ccc3ccccc3c2)cc1OS(=O)(=O)c1ccc(NC(C)=O)cc1	none
Cc1cc(C)n(C(N)=NC(=O)c2ccc([N+](=O)[O-])cc2)n1	Cycloheximide cs 28, Shiga toxin inh 40
C=CCCC(=O)N1CCC(n2nccc2NC(=O)CCCc2ccccc2)CC1	Cycloheximide cs 13 (no result: FBPA Giardia inh)
CCC/C=C1\CCCOC(C(=O)NCc2ccccc2)(C(F)(F)F)C1 (centres undefined)	none (no result: TbPYK inhibitor, LmPK inhibitor, Sm TGR block)
CCCn1c(CN2CCN(C(=O)c3ccco3)CC2)nc2cc(S(=O)(=O)N(C)C)ccc21	Sm TGR block 28.2µM (no result: Cycloheximide cs, LmPK inhibitor, FBPA Giardia inh, Shiga toxin inh)
O=C(C1=C[C@@H](c2ccc3c(c2)OCO3)C[C@@H](OCCCCO)O1)N1CCOCC1	Sm TGR block 45µM
COc1ccc(N(CC(=O)Nc2cccc(C(F)(F)F)c2)S(C)(=O)=O)cc1	Cycloheximide cs active
O=S(=O)(c1ccc(Cl)c(NC(=S)N/N=C/c2ccc(O)cc2)c1)N1CCOCC1	Cycloheximide cs 17.8
